The values below come from PubChem BioAssay (NCI).

The panel holds about 83,000 compounds, 20% with a hit somewhere; the sample as a whole holds those more often.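 Assay: single dose, 48 h. Readout: percent growth (0 = no net growth; negative = cell death). Active: <10.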 Activity calls are given as the source filed them.

This test relates to NCI-H460 lung. The test can be described thus: NCI-60 one-dose screen, 48 h (100 = growth as untreated, 0 = no growth, -100 = all killed). As to conditions: 10 µM unless noted.
For the compound `CCCCn1cc(C(=O)/C(C#N)=C/c2cc3ccccc3nc2Cl)c2cc(OC)ccc21`, the growth was 101% (inactive). The figure for `CCCCNCCc1ccccn1` is 107% (inactive).

In the case of `CC(=O)C1C(=O)N(C)C(=O)N(C)C1=O`, the growth is 102% (inactive). The figure for `CC1(C)N=C(N)N=C(N)N1c1cccc(C(=O)Nc2cccc(S(=O)(=O)F)c2)c1` is 97.3% (inactive). On to `C[C@]12CC[C@@H]3C4=C(CC[C@H]3[C@@H]1CC[C@@H]2O)CC(=O)CC4`, for which the growth was 105% (inactive). For the compound `Oc1ccccc1OB(Oc1ccccc1O)N(CCCl)CCCl`, the growth is 68.3% (inactive). Take `NC(Cc1ccc2c(c1)OCO2)c1ccc2c(c1)OCO2` (centres undefined): the growth is 104% (inactive). With `COc1ccc(-c2ccc(OC)c(OC)c2OC)cc1`, the growth was 12% (inactive).

On to `CC1(C)N=C(N)N=C(N)N1c1ccc(CCCCc2ccc(S(=O)(=O)F)cc2)c(Cl)c1`, for which the growth was 10.7% (inactive). In the case of `COc1ccc(C2=NN(c3ccccc3)C(c3sc(N(CCCl)CCCl)nc3Cl)C2)cc1` (centres undefined), the growth was 99% (inactive).

With `N#CC1c2ccccc2C=CN1C(=O)c1ccc(N(CCCl)CCCl)cc1` (centres undefined), the growth is 111% (inactive). In the case of `CSc1ccccc1NP1(=O)OCC(C)([N+](=O)[O-])CO1` (centres undefined), the growth is 101% (inactive). As for `Cc1ccc(N)cc1[As]=[As]c1cc(N)ccc1C` (centres undefined), the growth is 60.4% (inactive).

As for `C/C(=N/OC(=O)N(C)C)c1cc(Cl)ccc1Cl`, the growth is 105% (inactive). For `CCC(C)[C@H]1O[C@]2(C=C[C@@H]1C)C[C@@H]1C[C@@H](C/C=C(\C)[C@@H](OC3C[C@H](OC)C(O[C@H]4C[C@H](OC)[C@@H](O)[C@H](C)O4)[C@H](C)O3)[C@@H](C)/C=C/C=C3\CO[C@@H]4[C@H](O)C(C)=C[C@@H](C(=O)O1)[C@]34O)O2` (some centres undefined) the value was -34.5% (active). Regarding `CC1(C)N=C(N)N=C(N)N1c1ccc(CCCCc2ccc(S(=O)(=O)F)cc2)cc1`, the growth is 12.3% (inactive). For `Cc1ccc(C(=O)C2CN(C)CCC2(O)c2ccc(C)cc2)cc1` (centres undefined) the value was 111% (inactive); for `O=C1NC(=O)C(CN2C(=O)C3(c4ccccc42)[C@H](Cl)C(=O)N3c2ccccc2)C(=O)N1` (some centres undefined), 94.8% (inactive). With `C=CCC1(CC)C(=O)NC(=S)NC1=O`, the growth was 111% (inactive). Turning to `C/C(=N/OC(=O)N(C)C)c1ccc(Cl)cc1Cl`, the growth is 104% (inactive). The figure for `CCC[CH2][Sn]([CH2]CCC)([CH2]CCC)[O]C(=O)CC` is -84.1% (active). On to `O=C(NCc1ccc([N+](=O)[O-])cc1)Nc1ccc(S(=O)(=O)F)cc1`, for which the growth is 95.8% (inactive).

`n1nc(-c2nonc2-c2nn[nH]n2)n[nH]1`: the growth was 109% (inactive). The figure for `CNC(=O)Oc1ccccc1-c1ccccc1` is 112% (inactive). In the case of `CC1(C)N=C(N)N=C(N)N1c1ccc(OCCCCOc2ccc(S(=O)(=O)F)cc2)c(Cl)c1`, the growth is 4.24% (active). For `CCCCOC(=O)c1ccccc1C(=O)O.CCCCOC(=O)c1ccccc1C(=O)O.[Cu+2]` the value was 109% (inactive); for `NC(=O)C(Cl)Cl`, 100% (inactive); for `CCN(CC)c1ccc(C=C2C(=O)NC(=S)NC2=O)cc1`, 104% (inactive).

As to `Clc1ccc(SSC(Cl)(Cl)Cl)cc1`, the growth is 101% (inactive). For `[O]=[Sn]([CH]1CCCCC1)[CH]1CCCCC1` the value was -85.8% (active); for `ClCCN(CCCl)c1nc(Cl)c(C2CC(c3ccccc3)=NN2c2ccccc2)s1` (centres undefined), 89.1% (inactive); for `CC(=O)C1CCC2C3CC=C4CC(OC(=O)Cc5ccc(N(CCCl)CCCl)cc5)CCC4(C)C3CCC12C` (centres undefined), 101% (inactive). For `Cc1ccccc1O` the value was 117% (inactive); for `O=[N+]([O-])c1ccccc1N1CCNCC1`, 109% (inactive).
